According to PubChem BioAssay (NCATS):
Inconclusive results are not listed. Where a call stands in place of a potency, no number is given. Active and inactive are the calls of the source. The call rests on the fitted dose curve; in most records, active means well fitted cell-killing curve with a large enough effect; inconclusive means small, poorly fitted or top-dose-only effect, or effect the other way; inactive means no such curve, though single readings can be large or run the other way. Non-standard residues stand in square brackets, D forms with d. Residues, ends and D or L forms follow the SMILES beside them. *: point of attachment. Nva = CCC[C@H](N)C(=O)O; Cbz = O=C(OCc1ccccc1)*

Test: Quantitative High-Throughput drug screen in 47 multiple myeloma cell lines against the NCATS MIPE library collection: LP1_DSMZ cell viability assay (AID 1918982); further: nearly all actives have a fitted effect of over 35% in size
Conditions: LP1 myeloma viability, CellTiter-Glo ATP luminescence, 48 h; series mostly up to 45.8 µM
Excerpt: PI: Beverly A. Mock Ph.D.
Laboratory of Cancer Biology and Genetics,
Center for Cancer Research, National Cancer Institute,
National Institute of Health, Bethesda, Maryland
Drug resistance and disease progression are common in multiple myeloma (MM) patients, underscoring the need for new therapeutic combinations. […] We hypothesized that effective combinations would reduce MYC expression and enhance p16 activity. […] These preclinical data identify potentially useful drug combinations for evaluation in drug-resistant MM and reveal potential mechanisms of combined drug sensitivity.
Described herein is the primary MIPE qHTS used to cherrypick compounds. Validated compounds were then further tested for potential synergistic activiy.
[1] Peat TJ, Gaikwad SM, Dubois W, Gyabaah-Kessie N, Zhang S, Gorjifard S, Phyo Z, Andres M, Hughitt VK, Simpson RM, Miller MA, Girvin AT, Taylor A, Williams D, D'Antonio N, Zhang Y, Rajagopalan A, Flietner E, Wilson K, Zhang X, Shinn P, Klumpp-Thomas C, McKnight C, Itkin Z, Chen L, Kazandijian D, Zhang J, Michalowski AM, Simmons JK, Keats J, Thomas CJ, Mock BA. Drug combinations identified by high-throughput screening promote cell cycle transition and upregulate Smad pathways in myeloma. Cancer Lett. 2023 Aug 1;568:216284. doi: 10.1016/j.canlet.2023.216284. Epub 2023 Jun 24. PMID: 37356470; PMCID: PMC10408729.
SEQUENCE No. (e.g., 1, 2, 3, etc.); […] (e.g., Cells, Incubation, Reagent, etc.); VALUE and DESCRIPTION.
1; Cells; 5 uL; white, solid bottom 1536-well Greiner assay plate.
2; Compounds; 23 nL; Kalypsis pin tool (Wako USA) equipped with a 1536-well pin head to transfer to the assay plates.
3; Incubation; 48 hours; 37C incubation.
4; Reagent;5uL; CellTiter Glo (Promega).
5; Detector; 425V; Luminescence; Viewlux PerkinElmer.
NOTES (numbers refer to Sequence numbers above)
1. The cell-based screening methods employed in this study were like those previously published. Briefly, the corresponding myeloma cell lines were screened in 1,536-well plates with 500 cells, 5-uL per well for inhibition of cell viability (assessed by measuring ATP levels with CellTiterGlo).
2. NCATS MIPE 4.0 library of approved and investigational drugs were added using the Kalypsis pin tool. Wells treated with DMSO only for 100% viability and media only for 0% viability were used as controls.
3. The assay plates were covered and incubated for 48 hours in a 37C, 5% CO2 incubator with controlled humidity.
4. After 48 hours, CellTilter-GloTM luminescent substrate mix (Promega) reagent was added to the assay plate and plates we incubated for 5 min at room temperature.
5. Signal was measured as median relative luminescence units on a ViewLux (PerkinElmer) multiplate reader.
[1] Heske CM, Davis MI, Baumgart JT, Wilson K, Gormally MV, Chen L, Zhang X, Ceribelli M, Duveau DY, Guha R, Ferrer M, Arnaldez FI, Ji J, Tran HL, Zhang Y, Mendoza A, Helman LJ, Thomas CJ. Matrix Screen Identifies Synergistic Combination of PARP Inhibitors and Nicotinamide Phosphoribosyltransferase (NAMPT) Inhibitors in Ewing Sarcoma. Clin Cancer Res. 2017 Dec 1;23(23):7301-7311. doi: 10.1158/1078-0432.CCR-17-1121. Epub 2017 Sep 12. PMID: 28899971; PMCID: PMC6636827.
Potency means the concentration at half of the fitted maximal effect.

Compound | Potency
Cc1cnc(Nc2ccc(CN3CCOCC3)cc2)nc1Nc1cccc(S(=O)(=O)NC(C)(C)C)c1 | 5900 nM (active)
CCC[C@@H](C=O)NC(=O)[C@H](CC(C)C)NC(=O)[C@H](CC(C)C)NC(=O)OCc1ccccc1 (Cbz-Leu-Leu-[Nva]-aldehyde) | 1320 nM (active)
C=C1C(=O)O[C@H]2[C@@H]1CCC(C)=CCC[C@@]1(C)O[C@@H]21 | 5900 nM (active)
O=C(c1ccc(F)cc1)N1CCC[C@H](c2nc(-c3ccc(F)cc3)no2)C1 | inactive
C=C(C)[C@@H]1CC[C@]2(C(=O)O)CC[C@]3(C)[C@H](CC[C@@H]4[C@@]5(C)CC[C@H](O)C(C)(C)[C@@H]5CC[C@]43C)[C@@H]12 | inactive
CC(=O)[C@]1(O)Cc2c(O)c3c(c(O)c2[C@@H](O[C@H]2C[C@H](N)[C@@H](O)[C@H](C)O2)C1)C(=O)c1ccccc1C3=O | 1320 nM (active)
N#CC(=C(O)c1ccc(Cl)cc1Cl)c1nc2cc(Cl)ccc2c(=O)[nH]1 | inactive
C=C[C@@H]1CN2CCC1C[C@H]2[C@H](O)c1ccnc2ccc(OC)cc12 (stereo not given in full) | inactive
COc1cc(O)c2c(c1)C1OC1C[C@H](O)[C@H](O)C(=O)C=CC[C@H](C)OC2=O (stereo not given in full) | 5260 nM (active)
c1coc(CNc2ncnc3nc[nH]c23)c1 | inactive
C=CC(=O)Nc1cccc(Nc2nc(NC3CCC(N(C)C)CC3)nc3c2ncn3C(C)C)c1 (stereo not given) | 372 nM (active)
Cc1ncc(-c2ccnc(Nc3ccc(S(C)(=O)=O)cc3)n2)n1C(C)C | 3320 nM (active)
Cn1cc(-c2ccc3ncc(Cc4ccc5ncccc5c4)n3n2)cn1 | inactive
N#CNC(=NCCCCCCOc1ccc(Cl)cc1)Nc1ccncc1 | 18.7 nM (active)
O=C(Nc1ccc(Oc2ccnc3[nH]ccc23)c(F)c1)c1cccn(-c2ccc(F)cc2)c1=O | inactive
O=c1[nH]c(=O)n([C@H]2C[C@@H](O)[C@@H](CO)O2)cc1C=CBr | inactive
OCC(O)C(O)C(O)CO (stereo not given) | inactive
CN(C)CC(=O)N1CCC(c2ccc(NC(=O)c3ncc(C#N)[nH]3)c(C3=CCCCC3)c2)CC1 | inactive
Nc1nc(=O)n([C@H]2CSC(CO)O2)cc1F (stereo not given in full) | inactive
O=C(C=Cc1ccc(CN(CCO)CCc2c[nH]c3ccccc23)cc1)NO | 148 nM (active)

Compound | Potency
CN[C@H](CC(C)C)C(=O)N[C@H]1C(=O)N[C@@H](CC(N)=O)C(=O)N[C@@H]2C(=O)N[C@H]3C(=O)N[C@H](C(=O)N[C@H](C(=O)O)c4cc(O)cc(O)c4-c4cc3ccc4O)[C@H](O)c3ccc(c(Cl)c3)Oc3cc2cc(c3O[C@@H]2O[C@H](CO)[C@@H](O)[C@H](O)[C@@H]2O[C@H]2C[C@](C)(N)[C@H](O)[C@H](C)O2)Oc2ccc(cc2Cl)[C@H]1O | inactive
O=C(CN1C(=O)C2(CCCC2)NC[C@H]1c1cc(F)cc(F)c1)Nc1ccc2c(c1)C[C@@]1(C2)C(=O)Nc2ncccc21 | inactive
C[C@H](NC(=O)[C@@H](O)c1cc(F)cc(F)c1)C(=O)N[C@@H]1C(=O)N(C)c2ccccc2-c2ccccc21 | inactive
COC(=O)C=CC(=O)OC | inactive
Cc1cnc(Nc2ccc(N3CCN(C)CC3)cc2)nc1Nc1cccc(S(=O)(=O)NC(C)(C)C)c1 | 5260 nM (active)
CN(CC(=O)N(Cc1ccc(C2CCCCC2)cc1)c1ccc(C(=O)O)c(O)c1)S(=O)(=O)c1c(F)c(F)c(F)c(F)c1F | 20900 nM (active)
CC[C@H]1OC(=O)[C@H](C)[C@@H](O[C@H]2C[C@@](C)(OC)[C@@H](O)[C@H](C)O2)[C@H](C)[C@@H](O[C@@H]2O[C@@H](C)C[C@H](N(C)C)[C@@H]2O)[C@](C)(O)C[C@@H](C)C(=O)[C@H](C)[C@@H](O)[C@]1(C)O | inactive
CC(C=CC=C(C)C=CC1=C(C)CCCC1(C)C)=CC=CC=C(C)C=CC=C(C)C=CC1=C(C)CCCC1(C)C | inactive
C=Cc1c(C)c2cc3nc(cc4[nH]c(cc5nc(cc1[nH]2)C(C)=C5CCC(=O)O)c(CCC(=O)OC)c4C)[C@@]1(C)C3=CC=C(C(=O)OC)[C@H]1C(=O)OC | 1050 nM (active)
C[C@@H]1[C@H](C)CC[C@]2(C(=O)O)CC[C@]3(C)C(=CC[C@@H]4[C@@]5(C)C[C@@H](O)[C@H](O)[C@@](C)(CO)[C@H]5CC[C@]43C)[C@@H]12 | inactive
CCCCCCCCCCCCCCCC(=O)OC[C@@H](NC(=O)C(Cl)Cl)[C@H](O)c1ccc([N+](=O)[O-])cc1 | inactive
OCCNC1CCCc2c1[nH]c1ccc(-c3ccccc3)cc21 (stereo not given) | 23500 nM (active)
C[C@H]1COc2c(N3CCN(C)CC3)c(F)cc3c(=O)c(C(=O)O)cn1c23 | inactive
COC(=O)[C@@H]1CC2=CC(=O)CC[C@]2(C)[C@@]23O[C@@H]2C[C@@]2(C)[C@H](CC[C@@]24CCC(=O)O4)[C@@H]13 | inactive
COc1cc(C(C)C)c(Oc2cnc(NC(CO)CO)nc2N)cc1I | inactive
NS(=O)(=O)OC[C@@H]1C[C@@H](n2ccc3c(N[C@H]4CCc5ccccc54)ncnc32)C[C@H]1O | 662 nM (active)
O=C(O)C=Cc1ccc(Cn2ccnc2)cc1 | inactive
CCCCCCCCCCCCc1ccc(S(=O)(=O)Nc2nncs2)cc1 | inactive
CC(=O)O[C@H]1C[C@@H]2CC[C@H]3[C@H]4C[C@H]([N+]5(C)CCCCC5)[C@@H](OC(C)=O)[C@@]4(C)CC[C@@H]3[C@@]2(C)C[C@H]1N1CCCCC1 | inactive
NC(=O)c1cccc(-c2cccc(OC(=O)NC3CCCCC3)c2)c1 | inactive
